The source of these data is PubChem BioAssay (NCI).

Some test systems named below: NCI-H23 lung; NCI-H226 lung; NCI-H322M lung; HOP-62 NSCLC; NCI-H460 lung; HOP-92 NSCLC; NCI-H522 lung; A549/ATCC NSCLC; 786-0 renal; COLO 205 colon.
Assay in all cases: NCI-60 one-dose screen, 48 h (100 = growth as untreated, 0 = no growth, -100 = all killed)
Conditions in all cases: 10 µM unless noted

This is part of a sample that, as a whole, favours compounds with a hit. Of some 83,000 tested, about 20% had one in any assay.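 Negative percent growth values reflect cell death: -40 means 40% of the cells present at the start died, and -100 means all died.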 Values without a mark were called inactive. Activity calls are given as the source filed them. How the source made its calls: active means growth percent below 10; inactive means the rest.

For the compound `COc1ccc(-c2ccc(C)n2-c2ccc(-c3nc4cc(Cl)ccc4s3)cc2)cc1`, the growth was 83.4% in the experiment with NCI-H23 lung; 78.7% in the experiment with NCI-H226 lung; 103% with NCI-H322M lung; 102% in the experiment with HOP-62 NSCLC; 99.7% in the experiment on NCI-H460 lung; 133% in the experiment on HOP-92 NSCLC. For the same compound, the growth with NCI-H522 lung was 98.8%; in the experiment with A549/ATCC NSCLC, 95.5%; in the experiment with 786-0 renal it was 106%; with COLO 205 colon it was 95.9%.

On to `COc1ccc(/C=C(\C#N)c2cc(OC)c3c(c2)OCO3)cc1`, for which the growth in the experiment with NCI-H23 lung was 37.5%; with NCI-H226 lung it was 26.7%; with NCI-H322M lung it was 44%; in the experiment on HOP-62 NSCLC it was 35.8%; with NCI-H460 lung, 5.33% (active); with HOP-92 NSCLC, 43.6%. Besides, the growth in the experiment on NCI-H522 lung is -8.84% (active); in the experiment with A549/ATCC NSCLC, 15.4%; in the experiment with 786-0 renal it was 20%; in the experiment with COLO 205 colon it was -41% (active).

With `C=C1CCC[C@]2(C)CCC[C@H](C)[C@@H](OC(C)=O)[C@@H]3OC(=O)C(=C)[C@@H]3C[C@H]1O2`, the growth is 74.5% in the experiment on NCI-H23 lung; 78.6% in the experiment with NCI-H226 lung; 99% with NCI-H322M lung; 99.9% in the experiment with HOP-62 NSCLC; 74.7% with NCI-H460 lung; 24% in the experiment on HOP-92 NSCLC. Further, the growth is -6.33% (active) in the experiment on NCI-H522 lung, 83.3% in the experiment with A549/ATCC NSCLC, 91.3% with 786-0 renal and 103% with COLO 205 colon.

As for `Cc1nc2cncc(C#Cc3cncc(C(=O)Nc4ccc(CN5CCN(C)CC5)c(C(F)(F)F)c4)c3)c2nc1C`, the growth with NCI-H23 lung is 7.45% (active); with NCI-H226 lung, -28.7% (active); with NCI-H322M lung, 8.94% (active); in the experiment with HOP-62 NSCLC it was -17.4% (active); in the experiment with NCI-H460 lung, 13.9%; with HOP-92 NSCLC it was -40.5% (active). Further, the growth is 10.2% in the experiment with NCI-H522 lung, 31% with A549/ATCC NSCLC, 29.6% with 786-0 renal and -12.3% (active) with COLO 205 colon.

On to `COc1ccc2[nH]c(=O)c3c4ccccc4cn3c2c1`, for which the growth with NCI-H23 lung was 39.4%; in the experiment on NCI-H226 lung, 37%; in the experiment on NCI-H322M lung it was 11.6%; with HOP-62 NSCLC, 39.3%; in the experiment with NCI-H460 lung, 2.51% (active); in the experiment on HOP-92 NSCLC it was 33.7%. For the same compound, the growth with NCI-H522 lung was 3.62% (active); with A549/ATCC NSCLC, 40.1%; in the experiment with 786-0 renal, 17.7%; in the experiment on COLO 205 colon, 0.252% (active).

Turning to `O=C(Nc1cccc(-n2cc(-c3ccncc3)c(-c3ccc(Cl)c(O)c3)n2)c1)Nc1ccc(Cl)c(C(F)(F)F)c1`, the growth in the experiment on NCI-H23 lung is -25.8% (active); in the experiment with NCI-H226 lung it was 3.43% (active); in the experiment on NCI-H322M lung, 24.7%; in the experiment on HOP-62 NSCLC, -17% (active); in the experiment with NCI-H460 lung, -43.7% (active); in the experiment on HOP-92 NSCLC, -30.7% (active). Further, the growth with NCI-H522 lung is -30% (active); in the experiment on A549/ATCC NSCLC it was -21.3% (active); in the experiment on 786-0 renal, 4.7% (active); in the experiment on COLO 205 colon, -60.2% (active).

On to `CCCCCCCCCCCCCCCCCCNC(=O)[C@H]1CSC(c2cccs2)N1` (stereo not given in full), for which the growth in the experiment on NCI-H23 lung was 18.9%; in the experiment with NCI-H226 lung, -77.5% (active); with NCI-H322M lung it was 0.224% (active); with HOP-62 NSCLC, -90.3% (active); in the experiment with NCI-H460 lung, -78.4% (active); with HOP-92 NSCLC it was 46.3%. The growth in the experiment with NCI-H522 lung was 38.6%; in the experiment with A549/ATCC NSCLC, 8.15% (active); with 786-0 renal, 3.69% (active); with COLO 205 colon, 80.6%.

With `COP(=O)(OC)/C(=N\NS(=O)(=O)c1ccc(C)cc1)c1ccccc1`, the growth in the experiment with NCI-H23 lung was 91.5%; in the experiment on NCI-H226 lung, 89.2%; in the experiment on NCI-H322M lung it was 102%; in the experiment on HOP-62 NSCLC, 95.5%; in the experiment with NCI-H460 lung, 101%; in the experiment on HOP-92 NSCLC, 106%. For the same compound, the growth in the experiment on NCI-H522 lung was 126%; with A549/ATCC NSCLC, 104%; in the experiment with 786-0 renal, 94.7%; in the experiment with COLO 205 colon, 109%.

With `CN(C[C@H]1Cc2c(cccc2N2CCN(c3ncccn3)CC2)CN1)[C@H]1CCCc2cccnc21`, the growth in the experiment on NCI-H23 lung was 45.5%; in the experiment on NCI-H226 lung, 39.4%; in the experiment with NCI-H322M lung, 50.3%; in the experiment with HOP-62 NSCLC it was 17.2%; with NCI-H460 lung, 20.7%; in the experiment with HOP-92 NSCLC it was 27.4%. For the same compound, the growth in the experiment on NCI-H522 lung is 52.6%; in the experiment with A549/ATCC NSCLC, 25.7%; in the experiment on 786-0 renal, 39.5%; in the experiment with COLO 205 colon, 10.2%.

Consider `Cc1nc2ncccc2nc1Nc1ccc(S(=O)(=O)Nc2cncs2)cc1`, for which the growth in the experiment with NCI-H23 lung is 85%; in the experiment on NCI-H226 lung it was 92.5%; in the experiment with NCI-H322M lung, 101%; with HOP-62 NSCLC it was 94%; with NCI-H460 lung it was 97.1%; in the experiment with HOP-92 NSCLC, 65.4%. In addition, the growth in the experiment on NCI-H522 lung is 103%; in the experiment on A549/ATCC NSCLC, 103%; with 786-0 renal, 96.3%; in the experiment on COLO 205 colon, 98.9%.

As to `COc1cccc(-c2cc3c(O)cc(C#N)cc3[nH]2)c1`, the growth in the experiment with NCI-H23 lung is 92.5%; with NCI-H226 lung it was 101%; with NCI-H322M lung, 85.4%; in the experiment on HOP-62 NSCLC, 108%; in the experiment with NCI-H460 lung it was 96.9%; in the experiment on HOP-92 NSCLC it was 113%. Also, the growth was 80.2% with NCI-H522 lung, 94.6% with A549/ATCC NSCLC, 90.5% in the experiment with 786-0 renal and 115% in the experiment with COLO 205 colon.

For `Oc1ccc(Cl)cc1-c1cc(-c2ccc(F)cc2)n[nH]1`, the growth in the experiment with NCI-H23 lung was 53.5%; in the experiment on NCI-H226 lung, 92.7%; in the experiment on NCI-H322M lung it was 68.1%; in the experiment on HOP-62 NSCLC, 62.5%; with NCI-H460 lung, 42.5%; in the experiment on HOP-92 NSCLC, 64.6%. Moreover, the growth was 60.9% with NCI-H522 lung, 62% in the experiment on A549/ATCC NSCLC, 85.6% in the experiment with 786-0 renal and 81.7% in the experiment with COLO 205 colon.

For the compound `O=C(NCCNc1nccc(-n2ccc3cccnc32)n1)c1ccc(C(F)(F)F)cc1`, the growth with NCI-H23 lung was 105%; in the experiment with NCI-H226 lung, 97.7%; in the experiment on NCI-H322M lung it was 107%; in the experiment with HOP-62 NSCLC it was 99.2%; in the experiment on NCI-H460 lung it was 102%; with HOP-92 NSCLC, 112%. Moreover, the growth in the experiment with NCI-H522 lung was 100%; with A549/ATCC NSCLC, 102%; in the experiment on 786-0 renal, 103%; in the experiment with COLO 205 colon, 112%.

Regarding `O=C(CSc1nc2ccccc2[nH]1)Nc1ccc(-c2nc3ccccc3s2)c(Cl)c1`, the growth with NCI-H23 lung was -32.5% (active); with NCI-H226 lung, 40.3%; in the experiment with NCI-H322M lung, 64.9%; with HOP-62 NSCLC, 10.2%; with NCI-H460 lung, -4.98% (active); in the experiment on HOP-92 NSCLC, -11.9% (active). The growth with NCI-H522 lung is -9.43% (active); with A549/ATCC NSCLC, -33.7% (active); with 786-0 renal, -72.9% (active); with COLO 205 colon it was 19.5%.
